Measured values taken from PubChem BioAssay AID624331 (National Center for Advancing Translational Sciences (NCATS), 2012).
Inconclusive results are not listed. A call without a number means that no potency is given here. The source made the active and inactive calls. The call rests on the fitted dose curve; in most records, active means well fitted activation curve with a large enough effect; inconclusive means small, poorly fitted or top-dose-only effect; inactive means no such curve, though single readings can be large or run the other way.

Assay: qHTS assay for re-activators of p53 using a Luc reporter: Hit Validation with no p53 Expressed
Conditions: p53-null cells, luciferase reporter counter-screen; series mostly up to 46.1 µM
Outline: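 Without p53 expression, cells (1000/well, Opti-MEM + 10% FBS) were exposed 24 h at 37 deg C to compounds in a 1:5 series from 10 mM stock (top 46.1 µM in well). Luminescent signal read 10 min after Amplite addition; actives flag unspecific activation.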

| SMILES | Potency |
| --- | --- |
| Nc1c(C(=O)CSc2ccccn2)c(=O)[nH]c(=O)n1C1CC1 | inactive |
| Cc1ccc(Nc2nc(N)nc(CSc3nccn3C)n2)cc1 | inactive |
| COc1ccccc1C(=O)NC(=S)NNC(=O)c1sc2ccccc2c1Cl | inactive |
| O=C(/C=C/c1ccco1)Nc1ccccn1 | inactive |
| C/C(CC(C)C)=N\NC(=O)Nc1ccccc1 | inactive |
| O=C(NNC1=C(C(=O)C(F)(F)F)CCC1)c1cccc(O)c1 | inactive |
| N#CC(c1ccccc1)C1CCN(Cc2ccccc2)CC1 (centres undefined) | inactive |
| CCN(CC)CCN1C(=O)C(=O)/C(=C(/O)c2cnn(-c3ccccc3)c2C)C1c1ccc(C)o1 (centres undefined) | inactive |
| Cc1cc(C(=O)Nc2ccc(Br)cn2)sc1C | inactive |
| O=C(/C=C/c1ccco1)NC(=S)Nc1cc(-c2nc3ccccc3s2)ccc1Cl | inactive |
| C/C(=N\NC(=O)c1ccc(F)cc1)c1ccccn1 | inactive |
| CC(C)N1CCc2c(sc(NC(=S)NC(=O)c3ccccc3)c2C#N)C1 | inactive |
| CN(CC(=O)Nc1ccc(Cl)c(Cl)c1)C(=O)C1CCCC1 | inactive |
| O=C(c1cnn(-c2ccccc2)c1)c1ccccc1O | inactive |
| CCOc1ccc(-c2nnc(SCC(=O)N3CCNC3=O)o2)cc1 | inactive |
| Cc1ccc2nc(C(F)(F)F)c(C#N)c(N)c2c1 | inactive |
| CNC(=S)N/N=C/c1cc(Br)cc(Br)c1O | inactive |
| CN(NC1CC(=O)N(c2ccccc2)C1=O)c1ccccc1 (centres undefined) | inactive |
| O=C(Nc1ccc2ccccc2c1)c1ccc(Cl)cc1Cl | inactive |
| NC(=NCc1ccccc1)c1cccc([N+](=O)[O-])c1 | inactive |

| SMILES | Potency |
| --- | --- |
| O=[N+]([O-])c1ccc(Cl)cc1Sc1nc2ccccc2o1 | inactive |
| Cc1sc(NC(=O)c2ccc(Cl)s2)c(C(N)=O)c1C | inactive |
| Cc1ccc(C(=O)Nc2ncc3c(n2)CC(c2ccco2)CC3=O)cc1 (centres undefined) | inactive |
| CCC(=O)c1ccc(OC(=O)Cc2ccc(OC)cc2)cc1 | inactive |
| O=C(/C=C/c1ccc([N+](=O)[O-])s1)N1CCCCC1 | inactive |
| O=c1oc2ccccc2cc1-c1cn(-c2ccccc2)c(=S)[nH]1 | inactive |
| CC(C)C(=O)OCC(=O)Nc1ccc(N=Nc2ccccc2)cc1 | inactive |
| O=C(/C=C/c1ccco1)Nc1ccc2nn(-c3ccccc3)nc2c1 | inactive |
| Cc1ccc(C)n1-c1sc2c(c1C(=O)O)CCCC2 | inactive |
| COc1cccc(/C=N/NC(=O)c2nc(-c3ccccc3)cc(-c3ccccc3)n2)c1O | inactive |
| COc1ccc(C(=O)C(CN2CCCC2)c2ccccc2)cc1 (centres undefined) | inactive |
| Cc1c(C(=O)OC2CCC(C)CC2)[nH]c2c1C(=O)CCC2 (centres undefined) | inactive |
| Cc1cccc(NC2SC(=O)N(c3ccccc3)C2=O)c1 (centres undefined) | inactive |
| O=[N+]([O-])c1cc(C(F)(F)F)ccc1NCCc1c[nH]c2ccccc12 | inactive |
| Nc1ccc(-c2cnc(-c3ccc(N)cc3)nc2)cc1 | inactive |
| O=C(/C=C/Nc1ccc(F)cc1F)c1cccs1 | inactive |
| Cc1occc1C(=O)NNC(=S)Nc1ccccc1C(F)(F)F | inactive |
| Cc1nn(-c2ccccc2)c(N2CCCC2)c1/C=N/NC(=O)c1cc(-c2ccccc2)nc2ccccc12 | inactive |
| Cc1ccc2nc(-c3ccc(NC(=O)CN4C(=O)c5ccccc5C4=O)cc3)sc2c1 | inactive |
